The values that follow come from PubChem BioAssay (Tox21).

Unmarked numbers belong to inactive results. Records with an inconclusive call do not appear. The source made the active and inactive calls. Unless noted, the call rests on the fitted dose curve; in most records, active means well fitted curve in the direction sought with a large enough effect in the repeat runs; inconclusive means weak or mixed curves; inactive means no such curve, though single readings can be large; an effect the other way counts as inactive or inconclusive.

A short description of assay [1]: qHTS assay for small molecule agonists of the p53 signaling pathway (AID 651631; calls by dose curve; further: nearly all actives have a fitted effect of over 15% in size; further: potency means the concentration at half of the fitted maximal effect). The procedure, abridged: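 HCT-116 cells carrying a stable p53 response element–beta-lactamase reporter were plated, rested 5 h at 37 °C, then exposed to compound in DMSO for 16 h at 37 °C; reporter activity was read as FRET substrate fluorescence after 2 h at room temperature.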
A general note: qHTS replaces the single test concentration by a dilution series.

Assay [2] can be described thus: qHTS assay for small molecules that induce genotoxicity in human embryonic kidney cells expressing luciferase-tagged ATAD5 (AID 651632). Further: nearly all actives have a fitted effect of over 15% in size. The procedure, abridged: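 A rise in luciferase signal from ATAD5-tagged HEK293T cells marks genetic stress. Cells were exposed to compounds for 16 hr at 37C, 5% CO2, then luciferase was quantified after a 30 min room-temperature incubation with Amplite.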

Assay [3] in a line: qHTS assay for small molecule agonists of the p53 signaling pathway - cell viability (AID 651633; calls by dose curve; further: nearly all actives have a fitted effect of over 30% in size; further: potency means the concentration at half of the fitted maximal effect). The procedure, abridged:
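p53RE-bla cells, seeded at 4,000 per well and rested 5 h at 37 C/5% CO2, received compounds in DMSO for 16 h at 37 C. CellTiter-Glo was then added, and luminescence was read after 30 min at room temperature to gauge cytotoxicity.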

Assay [4] can be described thus: qHTS assay for small molecules that induce genotoxicity in human embryonic kidney cells expressing luciferase-tagged ATAD5 - cell viability (AID 651634; calls by dose curve; further: nearly all actives have a fitted effect of over 25% in size). In short, it runs like this: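 Cytotoxicity counter-readout: after 15.5 hr compound treatment at 37C, live-cell protease activity in ATAD5-luciferase HEK293T cells measured by CellTiter-Fluor fluorescence, 30 min development at 37C.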

The nature of assay [5]: qHTS assay for small molecule disruptors of the mitochondrial membrane potential - cell viability (AID 720634; calls by dose curve;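 further: human HepG2 liver cancer cells; series mostly up to about 83 µM; nearly all actives have a fitted effect of over 20% in size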). In short, it runs like this:
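Cytotoxicity was quantified from ATP content by CellTiter-Glo luminescence in the same wells as the MMP dye read-out. HepG2 (2,000 cells/well) were plated overnight and exposed to compounds for 1 hr at 37 C.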

Assay [6] can be described thus: qHTS assay to test for compound auto fluorescence at 590 nm (red) in HepG2 cells (AID 720674). In short, it runs like this: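 Intrinsic compound fluorescence in the red window (Ex/Em 540/590 nm) is measured in attached HepG2 cells exposed for 1 hr, DMSO vehicle as baseline, benchmarked to Rose Bengal sodium.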
Assay [7] can be described thus: qHTS assay to test for compound auto fluorescence at 535 nm (green) in HepG2 cells (AID 720675).
Assay [8] is described as follows: qHTS assay to test for compound auto fluorescence at 460 nm (blue) in HEK293 cells (AID 720678). In short, it runs like this: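 HEK293 cells (2,000 per well, medium with 10% dialyzed FBS) attached for 4-5 hr at 37C, then received compound and stood overnight at 37C, 5% CO2. Blue fluorescence was read at Ex/Em 405/460 nm and expressed relative to triamterene.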
Assay [9] is described as follows: qHTS assay to test for compound auto fluorescence at 590 nm (red) in HEK293 cells (AID 720679). The procedure, abridged:
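HEK293 cells (2,000/well, medium with 10% dialyzed FBS) attached for 4-5 hr at 37C, received 23 nL compound and were incubated overnight at 37C, 5% CO2. Red fluorescence was then read at 540/590nm Ex/Em, referenced to Rose Bengal sodium.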

Assay [10] in a line: qHTS assay for small molecule disruptors of the mitochondrial membrane potential (AID 720635). Further: potency means the concentration at half of the fitted maximal effect. The procedure, abridged: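 HepG2 cells (2,000/well) attached overnight at 37C, then took compound for 1 hr at 37C, 5% CO2. Mito-MPS dye was added for 30 min; fluorescence was read at 490/535 nm (monomers) and 540/590 nm (aggregates).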
On the % scale 0 is the no-effect control and ±100 the full control effect.

Take `CCC(CO)(CO)[N+](=O)[O-]`: the Potency result in [1], in assay [2], in [3], in assay [4] and in [8] was “inactive” in each case. Besides, the molecule was called inactive in [5], in assay [6], in assay [7] and in [9].
Consider `CC12CC3CC(C)(C1)CC(N)(C3)C2`, for which the Potency result in assay [1], in assay [2], in [3], in [4], in assay [10] and in [8] was “inactive” each time. Besides, the molecule was classed as inactive in assay [5], in assay [6], in assay [7] and in assay [9].
For the molecule `CCCCCCOC(=O)CCCCC`, the Potency result in assay [1], in assay [2], in assay [3], in [4] and in [10] was “inactive” each time. For the same molecule, the molecule was called inactive in assay [5], in assay [6] and in assay [9].
Turning to `COc1ccc(C2C(=O)c3ccccc3C2=O)cc1`, the Potency result in assay [1], in assay [2], in assay [3], in [4], in assay [10] and in assay [8] was “inactive” throughout. Moreover, the call in [5], in assay [6], in assay [7] and in assay [9] was inactive.
On to `Cc1ccc2nc(N)[nH]c(=O)c2c1Sc1ccncc1`, for which the Potency in assay [1] was 2660 nM (active); in assay [3], 1880 nM (active). Further, the Potency entry in assay [2], in assay [4] and in [10] was “inactive” throughout. The call in assay [5], in assay [6], in [7] and in assay [9] was inactive.
With `Nc1ccn([C@H]2CS[C@@H](CO)O2)c(=O)n1`, the Potency result in assay [1], in [2], in assay [3], in assay [4], in [10] and in [8] was “inactive” in each case. In addition, the result in assay [5], in assay [6], in assay [7] and in assay [9] was inactive.
As to `Cc1cccc(C)c1NC(=O)c1cc(S(N)(=O)=O)c(Cl)cc1O`, the Potency entry in [1], in assay [2], in assay [3], in [4], in [10] and in assay [8] was “inactive” in each case. Further, the molecule was classed as inactive in assay [5], in assay [6], in assay [7] and in [9].
As to `CC(C)(O)c1coc(S(=O)(=O)NC(=O)Nc2c3c(cc4c2CCC4)CCC3)c1`, the Potency entry in assay [1], in [2], in [3], in assay [4], in assay [10] and in [8] was “inactive” each time. Besides, the result in assay [5], in [6], in assay [7] and in [9] was inactive.
As to `O=CNNC=O`, the Potency result in [1], in [2], in [3], in assay [4] and in assay [8] was “inactive” in each case. The result in assay [5], in assay [6], in [7] and in [9] was inactive.
On to `O=C1OC[C@H](Cc2cccc(O)c2)[C@H]1Cc1cccc(O)c1`, for which the Potency entry in [1], in assay [2], in assay [3], in assay [4] and in assay [8] was “inactive” each time. The molecule was classed as inactive in [5], in assay [6], in assay [7] and in assay [9]. For the same molecule, the Potency in assay [10] is 8240 nM (active).
In the case of `CC(O)Cn1cnc2c1c(=O)n(C)c(=O)n2C` (stereo not given), the Potency entry in assay [1], in assay [2], in assay [3], in assay [4] and in assay [10] was “inactive” each time. In addition, the molecule was called inactive in assay [5]. For the same molecule, the fluorescence, relative to Rose Bengal in assay [6] was -0.388% [at 18.6 µM]. In assay [7], the fluorescence, % of fluorescein control is 0.0515% [at 18.6 µM]. The fluorescence, % of triamterene in assay [8] was -0.0145% [at 18.6 µM]. In addition, in [9], the fluorescence, % of fluorescent control was 0.0437% [at 18.6 µM].
Turning to `CC(CO)(CO)C(=O)O`, the Potency result in assay [1], in assay [2], in assay [3], in assay [4], in assay [10] and in assay [8] was “inactive” each time. Further, the result in assay [5], in [6], in assay [7] and in assay [9] was inactive.
In the case of `BrC(Br)C(Br)Br`, the Potency result in [1], in assay [2], in assay [3], in assay [4] and in assay [10] was “inactive” each time. In addition, the outcome in assay [5], in assay [6], in assay [7] and in [9] was inactive.
With `COC(=O)CC(C(C)=O)C(=O)OC` (stereo not given), the Potency result in assay [1], in assay [2], in [3], in assay [4], in assay [10] and in assay [8] was “inactive” in each case. The outcome in [5], in assay [6] and in [9] was inactive.
Take `COC(OC)OC`: the Potency result in assay [1], in [2], in [3], in [4], in assay [10] and in assay [8] was “inactive” each time. For the same molecule, the outcome in assay [5], in assay [6], in assay [7] and in assay [9] was inactive.
For `C1CCCCC1`, the Potency entry in assay [1], in [2], in [3], in assay [4], in assay [10] and in assay [8] was “inactive” in each case. The molecule was classed as inactive in [5], in [6], in assay [7] and in [9].
Consider `C=C(C)c1ccccc1`, for which the Potency entry in [1], in [2], in assay [3], in assay [4], in [10] and in assay [8] was “inactive” each time. Moreover, the molecule was classed as inactive in assay [5], in assay [6], in assay [7] and in assay [9].
`CN=C(N)NC(=O)Nc1c(C)cccc1C`: the Potency entry in [1], in assay [2], in [3], in assay [4], in [10] and in assay [8] was “inactive” throughout. Also, the molecule was classed as inactive in assay [5], in [6] and in assay [9].
As for `O=NN(CCCl)C(=O)NCCCl`, the Potency in [1] was 1190 nM (active). Also, the Potency result in assay [2], in assay [3], in assay [4], in [10] and in assay [8] was “inactive” throughout. In addition, the molecule was called inactive in [5], in assay [6], in [7] and in [9].
On to `CC(C)(C(=O)c1cccnc1)c1cccnc1`, for which the Potency result in [1], in [2], in assay [3], in assay [4] and in assay [10] was “inactive” each time. Moreover, the result in assay [5] was inactive. For the same molecule, the fluorescence, relative to Rose Bengal in assay [6] was -0.433% [at 18.6 µM]. In addition, the fluorescence, % of fluorescein control in assay [7] is -0.0177% [at 18.6 µM]. For the same molecule, the fluorescence, % of triamterene in [8] was -0.0025% [at 18.6 µM]. Further, the fluorescence, % of fluorescent control in assay [9] was -0.175% [at 18.6 µM].
With `Cc1ccc(NC(=O)N(C)C)cc1NC(=O)N(C)C`, the Potency entry in assay [1], in assay [2], in assay [3], in [4] and in [10] was “inactive” each time. Further, the molecule was classed as inactive in [5], in [6] and in [9].
For the molecule `O=C(O)c1cccc(Oc2ccccc2)c1`, the Potency result in assay [1], in assay [2], in assay [3], in assay [4], in assay [10] and in assay [8] was “inactive” throughout. Also, the result in [5], in assay [6], in [7] and in assay [9] was inactive.
As for `CC(C)Cc1ccc(CC(=O)O)cc1`, the Potency result in [1], in assay [2], in assay [3], in assay [4], in [10] and in [8] was “inactive” throughout. Moreover, the result in assay [5], in assay [6], in [7] and in assay [9] was inactive.
